# Compounds without any hit were thinned out: in the full panel of roughly 83,000, 20% have a hit.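 A percent growth of 40 corresponds to 60% growth inhibition; 0 means no net growth; -100 means all cells died. Active threshold: below 10.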 Unmarked numbers belong to inactive results. Active and inactive are the calls of the source.
# Test system: SR leukemia
# Test: NCI-60 one-dose screen, 48 h (100 = growth as untreated, 0 = no growth, -100 = all killed)
# Conditions: 10 µM unless noted
row,SMILES,growth
1,Fc1cccc(CNc2nc(SCCN3CCOCC3)nc3c2cnn3CC(Cl)c2ccc(Br)cc2)c1 (centres undefined),-18.1% (active)
2,O=C(Nc1nc2ccc([N+](=O)[O-])cc2s1)Nc1ccc(Cl)cc1Cl,47.6%
3,Nc1nnc(CS(=O)(=O)c2ccccc2)s1,108%
4,CCCCCCCCc1ccc(C(=O)Nc2ccc(C)cc2C(=O)O)cc1,90%
5,COc1ccc2c(c1)c(-c1cc(N)n3nc(-c4c[nH]c5ccccc45)cc3n1)cn2C,6.54% (active)
6,Clc1ccc(CNc2nc(SCCN3CCOCC3)nc3c2cnn3CC(Cl)c2ccc(Br)cc2)cc1 (centres undefined),-14.9% (active)
7,CCC(=O)c1cc(C(=O)OC)c2ccc3c4ccccc4ccc3n12,68.3%
8,Nc1cc(-c2c[nH]c3ccc(Cl)cc23)nc2cc(-c3c[nH]c4ccccc34)nn12,10.2%
9,CCCCNc1ccc2c3c(cccc13)C(=O)N(NCC(O)COc1ccc3c(C)cc(=O)oc3c1)C2=O (centres undefined),70.2%
10,O=C(OCCOCCO)N(c1cccc(Br)c1)c1nc(SCCN2CCOCC2)nc2c1cnn2CC(Cl)c1ccc(Br)cc1 (centres undefined),-27.8% (active)
11,CCN1C(=O)N(CC)C2NNC(Sc3c(C(=O)O)c4ccccc4n(CC(C)C)c3=O)=NC21 (centres undefined),11.1%
12,CCN1C(=O)N(CC)C2NNC(Sc3c(C(=O)O)c4ccccc4n(CCC(C)C)c3=O)=NC21 (centres undefined),6.32% (active)
13,COc1ccc(C(=O)c2cc(C(C)=O)c3c(C)cc(C)cn23)cc1,31.8%
14,O=C(N/N=C/c1ccc(Cl)cc1)c1ccc(OCc2nc3ccc(Cl)cc3[nH]2)cc1,3.65% (active)
